High-throughput results from PubChem BioAssay.
SNCA expr inh: SNCA gene expression inhibition. HEK-293 SNCA-luciferase knock-in, luminescence, 24 h. Potency, µM (titrated, usually from 57.2 µM), without a hit: at the top dose activity change, negative = inhibition, hits mostly inhibitors. actives 0.17% (n = 140,000);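 also: potency is read from the fitted curve at half-maximal effect; plate controls were DMSO cells for no effect and cell-free wells for full effect; nearly all actives have a fitted effect of over 45% in size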
KDM5B inh: inhibitors of human KDM5B histone demethylase; Potency, µM (highest dose often 57.7 µM), hits mostly inhibitors; KDM5B demethylase, FDH-coupled NADH fluorescence (FDH is formaldehyde dehydrogenase); actives 2.6% (n = 220,000); also: potency is read from the fitted curve at half-maximal effect; 0% is about no effect; nearly all actives have a fitted effect of over 70% in size
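Coupled FDH/NAD⁺ fluorescence readout. KDM5BΔAP 200 nM final; compound titration, 10 min RT preincubation; substrate mix 12.5 µM H3K4me3, 25 µM 2-OG, 50 µM Fe(II), 100 µM ascorbate, 0.25 mM NAD⁺, 0.25 U/mL FDH; ΔRFU over 30 min.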
SNCA viab count: cell viability loss counter-screen; AID 1671193; actives 0.12% (n = 150,000); Potency, µM (doses to about 57.1 µM), for inactives: at the top dose activity change, negative = cytotoxicity, usual class: cytotoxic; HEK-293-SNCA-luc viability, GF-AFC fluorescence, 24 h;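 also: potency is read from the fitted curve at half-maximal effect; 0% = DMSO-treated cells and -100% = medium-only wells without cells; nearly all actives have a fitted effect of over 30% in size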
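HEK-293-SNCA-luc cells (1500/well) plated 24 h, then exposed 24 h to a dilution series; GF-AFC added 30 min at 37C, fluorescence 405/540 nm; normalised to medium-only and DMSO wells, Hill fit.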
IP6K1 inh: IP6K1 kinase inhibition; IP6K1 kinase, ADP-Glo luminescence, 2 h; stronger effect = lower value; activity change, % (series mostly up to about 58 µM); actives 0.81% (n = 140,000); AID 1645851; in the data active = activity change below about -25%; also: % is scaled to controls: 0 for no effect and ±100 for the full control effect
Target sequence (Q92551 whole entry, looked up): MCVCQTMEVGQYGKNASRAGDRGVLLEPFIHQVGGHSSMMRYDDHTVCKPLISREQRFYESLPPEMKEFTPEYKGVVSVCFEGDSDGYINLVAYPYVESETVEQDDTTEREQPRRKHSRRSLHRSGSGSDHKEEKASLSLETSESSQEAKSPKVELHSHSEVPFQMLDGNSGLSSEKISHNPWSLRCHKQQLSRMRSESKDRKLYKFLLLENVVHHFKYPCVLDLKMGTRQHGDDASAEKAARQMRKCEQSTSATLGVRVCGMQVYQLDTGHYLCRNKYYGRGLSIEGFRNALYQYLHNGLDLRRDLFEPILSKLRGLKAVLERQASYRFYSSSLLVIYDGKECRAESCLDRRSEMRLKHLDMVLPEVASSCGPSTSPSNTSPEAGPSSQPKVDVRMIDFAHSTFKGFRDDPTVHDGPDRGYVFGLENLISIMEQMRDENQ
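ADP-Glo luminescence measures ADP made by human IP6K1 during a 2 h RT reaction with ATP/IP6 (mix at 1.3 mM/130 uM); top library doses 57.5 and 19.1 uM final.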
Starred values were filed as active, the others as inactive; [ ] = dose if it differs, or a comment. Shown are actives, neighbours in structure and some others; about 2.8% of the full set was active somewhere. Unless noted, calls follow the shape of the dose curve; as a rule, active = well fitted curve in the direction sought with a large enough effect; inconclusive = small, poorly fitted or top-dose-only effect, or another doubt; inactive = no such curve, though single readings can be large; an effect the other way counts as inactive or inconclusive.

`COc1ccc(-c2cc(C(=O)NC3CC3)c3c(C)nn(-c4ccccc4)c3n2)cc1` gave SNCA expr inh 113.6%, KDM5B inh 79.4µM*, SNCA viab count 5.0% and IP6K1 inh -7.1.
`CCn1ccc(C(=O)N2CCC3(CC2)c2[nH]c4ccccc4c2CCN3C)n1` gave SNCA expr inh 51.4%, KDM5B inh 28.2µM*, SNCA viab count -14.6%[12.5 µM] and IP6K1 inh -4.1.
`COc1ccc(N2CC3CCC(C2)N3Cc2cccc(-c3ccc(F)cc3F)c2)cc1` gave SNCA expr inh 97.4%, KDM5B inh 79.4µM*, SNCA viab count 8.8% and IP6K1 inh 6.1.
For CC(=O)Oc1c(-c2ccc(NC(=O)CC(C)C)cc2)c(-c2ccc(F)cc2)nn1-c1ccc(F)cc1 the results were SNCA expr inh -25.3%, KDM5B inh 28.2µM*, SNCA viab count 11.1% and IP6K1 inh 14.4.
O=C1COc2ccc(-c3ccccc3)nc2CN1Cc1ccccc1 was read as SNCA expr inh 5.8%[87.6 µM], KDM5B inh inactive, SNCA viab count -9.7%[87.6 µM] and IP6K1 inh -10.0.
O=C1Cc2c(-c3cccc(CO)c3)n[nH]c2CN1c1ccccc1 was read as SNCA expr inh 31.3%[87.6 µM], KDM5B inh inactive, SNCA viab count -11.4%[87.6 µM] and IP6K1 inh 15.0.
`CCOC(=O)c1cnc2c(C)cc(C)cc2c1Nc1cccc(O)c1` gave KDM5B inh inactive.
For CN1CCC2(C1)CN(Cc1ccccc1)c1ccc(C(=O)NCCc3ccccn3)cc12 (stereo unspecified) the results were SNCA expr inh 4.0%[87.6 µM], KDM5B inh inconclusive, SNCA viab count 5.4%[87.6 µM] and IP6K1 inh -6.7.
For O=C(O)COCC(=O)N[C@H]1CCN2C(=O)c3cc(-c4ccc(Cl)cc4)ccc3NC(=O)[C@H]12 the results were SNCA expr inh 0.2%, KDM5B inh inconclusive, SNCA viab count 1.1% and IP6K1 inh -3.2.
For CC(=O)Nc1ccc(-n2c(CCC(=O)O)ccc2-c2ccc(C)cc2)cc1 the results were SNCA expr inh -16.9%, KDM5B inh inconclusive, SNCA viab count -1.7% and IP6K1 inh 15.9.
Screening Cc1cc(CN(C)c2ccc(-c3nc(COc4ccccc4)no3)cn2)on1 returned SNCA expr inh 156.2%, KDM5B inh 35.5µM*, SNCA viab count 0.4% and IP6K1 inh 16.8.
Screening Cc1cc(C)cc(NC(=S)N[C@H]2CO[C@H]3[C@@H]2OC[C@@H]3n2nnnc2Oc2cccc(N(C)C)c2)c1 returned SNCA expr inh inconclusive, KDM5B inh 25.1µM*, SNCA viab count -4.3% and IP6K1 inh 5.0.
Cn1c(C(=O)NCCc2ccccn2)nc2nc(-c3ccccc3)c(Cl)cc21 was read as SNCA expr inh -16.8%[87.6 µM], KDM5B inh 35.5µM*, SNCA viab count -13.3%[87.6 µM] and IP6K1 inh -0.7.
Screening CC1(C(=O)NCc2cnccn2)CCc2cnc(NCc3ccccc3)nc21 (stereo unspecified) returned SNCA expr inh inconclusive, KDM5B inh inconclusive, SNCA viab count 0.2%[87.6 µM] and IP6K1 inh 7.9.
Cc1ccc2cc(C(=O)N3CCCC(CNS(C)(=O)=O)C3)[nH]c2c1 (stereo unspecified) was read as KDM5B inh inactive.
Cc1ccc(C#N)c(N2CCCC(c3n[nH]c(=O)n3-c3ccccc3)C2)n1 (stereo unspecified) was read as SNCA expr inh 22.3%, KDM5B inh 31.6µM*, SNCA viab count 2.8% and IP6K1 inh -0.7.
For CCCc1noc(-c2ccn3c(CNC(=O)Cc4cccc(OC)c4)nnc3c2)n1 the results were SNCA expr inh 27.0%, KDM5B inh inconclusive, SNCA viab count -6.8% and IP6K1 inh 8.9.
O=C(NC1CC1)c1cnn2ncccc12 was read as SNCA expr inh -28.3%[87.6 µM], KDM5B inh 31.6µM*, SNCA viab count 2.3%[87.6 µM] and IP6K1 inh 3.3.
Screening COc1cccc(Nc2ccc3c(n2)C(C)(C(=O)NCC2CC2)CN(C)C3)c1 (stereo unspecified) returned SNCA expr inh -5.3%[87.6 µM], KDM5B inh 35.5µM*, SNCA viab count inconclusive and IP6K1 inh 5.8.
For COc1ccc(C(=O)NCC2Cn3cccc3CN2Cc2cccnc2)cc1 (stereo unspecified) the results were SNCA expr inh -16.9%, KDM5B inh 12.6µM*, SNCA viab count -7.4% and IP6K1 inh -14.6.
`Cc1cn2nc(C(=O)N3CCN(C4CCCCC4)CC3)cc2c(N(C)Cc2ccccc2)n1` gave SNCA expr inh 0.1%, KDM5B inh inconclusive, SNCA viab count 5.0% and IP6K1 inh 4.2.
C=CCn1c(N2CCN(Cc3ccc(Cl)cc3Cl)CC2)nc2c1c(=O)[nH]c(=O)n2C was read as KDM5B inh inactive.
Screening O=C(Nc1noc2ccccc12)c1cccc(F)c1 returned SNCA expr inh -41.0%, KDM5B inh inconclusive, SNCA viab count 11.0% and IP6K1 inh 1.1.
`O=C(NCc1nnc2c(-c3nc(C4CC4)no3)cccn12)c1c(F)cccc1Cl` gave SNCA expr inh 30.8%, KDM5B inh inconclusive, SNCA viab count 0.7% and IP6K1 inh 21.9.
For CCn1c(=O)c2ccnn2c2ccc(C(=O)NCc3ccc(OC)cc3OC)cc21 the results were SNCA expr inh -13.7%, KDM5B inh inconclusive, SNCA viab count 2.0% and IP6K1 inh 7.9.
Screening Cc1noc(-c2ccn3c(CNC(=O)c4ccc(F)cc4Cl)nnc3c2)n1 returned SNCA expr inh -1.2%, KDM5B inh inactive, SNCA viab count -20.8% and IP6K1 inh 2.8.
Screening CCCCNC(=O)Cc1csc2nc(C)c(-c3cc(C)n(-c4ccccc4CC)n3)c(=O)n12 returned SNCA expr inh -15.3%, KDM5B inh 31.6µM*, SNCA viab count -13.5% and IP6K1 inh 9.2.
Screening O=C(NCc1nnc2ccc(-c3ccccc3)nn12)c1cccc(Br)c1 returned SNCA expr inh -21.9%, KDM5B inh 22.4µM*, SNCA viab count -26.2% and IP6K1 inh 15.2.
O=C(N[C@H]1CC[C@H](Nc2nccc(-c3cccnc3)n2)C1)c1ccc(O)cc1 was read as SNCA expr inh 6.8%, KDM5B inh 20µM*, SNCA viab count -1.8% and IP6K1 inh -18.3.
`O=C(CCCn1cncn1)N1C[C@H](CO)C[C@H](CN2CCOCC2)C1` gave SNCA expr inh 3.2%, KDM5B inh inactive, SNCA viab count 4.0% and IP6K1 inh 1.2.
`Cc1nn(C)c(C)c1NC(=O)C1CC(=O)N(c2ccc3c(c2)CCC3)C1` (stereo unspecified) gave KDM5B inh inactive.
For COc1ccc(OC)c(-c2cc(-c3cccs3)nc3c(C)noc23)c1 the results were SNCA expr inh -24.1%[87.6 µM], KDM5B inh 39.8µM*, SNCA viab count 4.5%[87.6 µM] and IP6K1 inh -11.0.
Screening Cc1nc(C)n(CCNS(=O)(=O)c2ccccc2)n1 returned KDM5B inh inactive.
